The source made the active and inactive calls.

The target in the assay is NADPH oxidase 2 (Homo sapiens) (UniProt P04839). The experiment in a line: compounds shifting NOX2 Amplex Red fluorescence – cell-based, HEK293-NOX2, PMA-stimulated, NOX inhibitor project, primary screen (AID 1159). Further: test concentration not given here. As to conditions: 45 min, higher = more signal, called active from +8 up or from −8 down.
Chain of NADPH oxidase 2 (Homo sapiens) (P04839 whole entry, looked up): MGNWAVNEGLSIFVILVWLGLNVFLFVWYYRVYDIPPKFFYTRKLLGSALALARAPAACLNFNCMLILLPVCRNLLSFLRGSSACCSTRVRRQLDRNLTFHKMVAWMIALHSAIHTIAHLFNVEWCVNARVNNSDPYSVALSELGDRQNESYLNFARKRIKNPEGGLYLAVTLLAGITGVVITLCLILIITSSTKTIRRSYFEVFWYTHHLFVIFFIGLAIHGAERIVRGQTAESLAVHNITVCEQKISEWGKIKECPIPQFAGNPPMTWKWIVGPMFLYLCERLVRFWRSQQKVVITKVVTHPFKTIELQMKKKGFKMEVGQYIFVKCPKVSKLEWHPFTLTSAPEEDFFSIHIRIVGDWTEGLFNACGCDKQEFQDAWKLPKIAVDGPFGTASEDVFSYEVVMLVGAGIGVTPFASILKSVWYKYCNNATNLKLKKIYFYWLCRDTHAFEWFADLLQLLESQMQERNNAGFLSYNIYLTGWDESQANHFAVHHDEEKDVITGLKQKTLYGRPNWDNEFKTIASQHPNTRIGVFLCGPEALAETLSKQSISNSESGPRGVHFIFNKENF
With `COc1ccc([Si](C)(C)[C@@H]2[C@@H](CCO)O[C@]3(C(=O)N(Cc4ccc(NC(C)=O)cc4)c4ccccc43)[C@H]2C)cc1`, the z-score was -0.371 (inactive).

Consider `CCCCC(=C=CC[C@H](O)c1ccccc1OCCO)C[C@H](O)COCc1ccccc1`, for which the z-score was -1.02 (inactive). For the compound `COC(=O)[C@H]1COC(c2ccc(OCCCO)cc2)=N1`, the z-score is -0.257 (inactive). For the compound `CC(C)C[C@@H]1NC(=O)[C@H]2C[C@@H](C(=O)NCCCCCCN(C)C)[C@@H](c3cccc(OCCO)c3)N2C1=O`, the z-score was 1.77 (inactive). Consider `O=C1O[C@@H](c2ccccc2)[C@@H](c2ccccc2)N2[C@@H](c3ccccc3OCCO)[C@]3(C(=O)Nc4ccc(C#CCCO)cc43)[C@@H](C(=O)O)[C@H]12`, for which the z-score was 0.559 (inactive).

For the compound `CC(C)NC(=O)[C@@]1(C)c2ccccc2C(=O)N(Cc2cc(F)cc(C(F)(F)F)c2)[C@H]1c1ccc(CO)cc1`, the z-score is 0.162 (inactive).

For the compound `O=C1O[C@@H](c2ccccc2)[C@@H](c2ccccc2)N2[C@@H](c3ccc(OCCO)cc3)[C@]3(C(=O)Nc4ccccc43)[C@@H](C(=O)N3CCN(c4ncccn4)CC3)[C@H]12`, the z-score is 1.09 (inactive).

For the compound `CCc1cc2c(nc1CC)CCN(CCC(C)=NOC[C@@H](O)[C@H]1O[C@@H]3OC(C)(C)O[C@@H]3[C@H]1O)C2`, the z-score is 0.336 (inactive). As for `C=CC[C@@H]1C=C[C@H](ON=C(C)CCN2CCc3nc(CC)c(CC)cc3C2)[C@@H](CO)O1`, the z-score was -1.24 (inactive). On to `CN(C)CCCNC(=O)[C@@H]1c2ccccc2C(=O)N(Cc2cc(F)cc(C(F)(F)F)c2)[C@H]1c1ccc(CO)cc1`, for which the z-score was 0.547 (inactive). In the case of `O=C1[C@H]2[C@H]3[C@H](O)[C@H](O)CC(=NOC[C@@H](O)COCc4ccco4)[C@H]3CC[C@H]2C(=O)N1c1cccc(Oc2ccccc2)c1`, the z-score was -2.98 (inactive). In the case of `CS(=O)(=O)CCOC(=O)C1=CC(CCCO)=CC(c2cccs2)N(Cc2cccc(OC(F)(F)F)c2)C=C1C(=O)OCCS(C)(=O)=O` (stereo unspecified), the z-score was -0.895 (inactive). The same measure for `CC(CCC(=O)OC[C@H]1O[C@H](C#Cc2ccccc2)C=C[C@@H]1Oc1ccc(C)cc1)=NO[C@@H](C)c1cn([C@H](CO)Cc2ccccc2)nn1`: -1.54 (inactive); for `COc1ccc(O[C@H]2C=C[C@@H](c3ccccc3)O[C@@H]2COC(=O)CCC(C)=NO[C@@H](C)c2cc(-c3c(C)cc(C)cc3C)no2)cc1`: 1.18 (inactive). With `CC(C)[C@@H](OCc1ccccc1)[C@H](C)C=NO[C@H](C)c1cn([C@H](CO)Cc2ccccc2)nn1`, the z-score was -2.23 (inactive).

With `COc1cccc([C@H]2Oc3ccc(OC)cc3C(=NOC(C)CN3CCCc4nc(C)c(C)cc43)[C@@H]2O)c1` (stereo partly specified), the z-score was -1.12 (inactive).

As for `O=C1C[C@@H](O)[C@@H](O)[C@@H]2[C@@H]3C(=O)N(C4CCCCC4)C(=O)[C@@H]3CC[C@H]12`, the z-score is -1.6 (inactive). As for `COc1ccc([Si](C)(C)[C@H]2[C@H](CC(=O)N3CCC[C@H]3CO)O[C@@]3(C(=O)N(Cc4cccc(N5C(=O)COc6ccccc65)c4)c4ccccc43)[C@@H]2C)cc1`, the z-score was 1.1 (inactive). Turning to `CC(C)NC(=O)[C@@]1(c2ccc([N+](=O)[O-])cc2)CC(=O)N(CC23CC4CC(CC(C4)C2)C3)[C@@H]1c1ccc(CO)cc1I`, the z-score is 2.19 (inactive). In the case of `C=CCOC(=O)[C@H]1[C@@H]2C(=O)O[C@@H](c3ccccc3)[C@@H](c3ccccc3)N2[C@@H](c2ccc(OCCOC(=O)[C@H]3C[C@H]4C(=O)N5CCC[C@H]5C(=O)N4[C@H]3c3cccc(OCCO)c3)cc2)[C@]12C(=O)Nc1ccc(I)cc12`, the z-score is -0.669 (inactive). In the case of `CC(C)CN1CCc2nc(-c3ccccc3)c3c(c2CC1)CO[C@@H](C)C3`, the z-score is 1.47 (inactive). Turning to `CC(C)OC(=O)C=C1C[C@@H](c2ccc(C#N)cc2)O[C@@H](c2ccc(C#N)cc2)O1`, the z-score is -0.669 (inactive). On to `C=CC[C@@H]1C=C[C@H](ON=C[C@@H](OC)[C@H](C)C=CCC(=O)OC)[C@@H](CO)O1`, for which the z-score was -0.022 (inactive). As to `CN1C(=O)C2C(C1=O)C1C=C(CCCO)C2C(c2ccc(CN3CCCC3)cc2)N1C` (stereo unspecified), the z-score is -2.14 (inactive). On to `COCC(=C=CC[C@@H](O)c1ccccc1OCCO)CCO`, for which the z-score is 1.64 (inactive). As for `COCCOC(=O)N1C(=O)[C@@]2(c3cc(C#CCNC(N)=O)ccc31)[C@H](c1ccc(O)cc1)N1[C@H](c3ccccc3)[C@H](c3ccccc3)OC(=O)[C@H]1[C@@H]2C(=O)N1CCCCCCC1`, the z-score was 1.49 (inactive). For `C=C(/C(=C/C[C@H](OC(=O)c1ccncc1)c1ccc(OCCO)cc1)c1cnc2ccccc2c1)C(C)C`, the z-score is -0.513 (inactive). Take `Cc1cc2c(c(=O)o1)[C@H](O)[C@H]1O[C@H]1C2=O`: the z-score was 1.67 (inactive). `COC(=O)[C@@H]1CC[C@H](C)[C@@H](c2ccc(C)cc2)N1C(=O)c1ccc(C=NOC[C@@H](O)COCc2ccco2)cc1`: the z-score was -0.0479 (inactive). On to `CO[C@@H]1COC(=O)[C@H](C)NC(=O)[C@@H](C)COC(=O)CCC[C@H]1C`, for which the z-score was -0.869 (inactive).

Regarding `CC(C)c1ccc(NN2C(C(O)c3ccc4c(c3)OCO4)C=CC3C(=O)N(c4ccccc4)C(=O)C32)cc1` (stereo unspecified), the z-score is -0.488 (inactive). `CCOC(=O)[C@H](Cc1ccccc1)NC(=O)CCC1CC(OC(=O)NCc2ccc3c(c2)OCO3)CC2(CCCC(COC(=O)NCc3ccccc3)O2)O1` (stereo partly specified): the z-score is -0.988 (inactive). On to `CC(C)(C)OC(=O)CC[C@]1(C(=O)NCc2ccccc2)N=C(c2ccc(OCCCO)cc2)O[C@H]1c1ccccc1`, for which the z-score was -2.22 (inactive). Consider `Cc1ccc(C2CC=C(C(=O)O)CN2S(=O)(=O)c2ccc(C)cc2)cc1` (stereo unspecified), for which the z-score was -0.446 (inactive).

Take `CC[C@@H](c1ccccc1)n1c(=O)n2n(c1=O)[C@H]1[C@H](O)[C@@H]3O[C@@H]3C(=NOCC=C(C)CCC=C(C)C)[C@H]1CC2`: the z-score was 2.38 (inactive). With `CC(CCC(=O)OC[C@H]1O[C@H](C#Cc2ccccc2)C=C[C@@H]1Oc1ccc(C)cc1)=NOC[C@@H](O)COCc1ccco1`, the z-score was -0.0388 (inactive).

The values are drawn from PubChem BioAssay.
